The values below come from PubChem BioAssay.

The nature of assay [1]: compound effects on lung adenocarcinoma cell viability – A549, calcein-AM fluorescence, 48 h, basal, profiling panel (AID 1162). Also: test concentration not given here. Particulars: higher = more signal.
Assay [2] is described as follows: compound effects on differentiated 3T3-L1 adipocyte viability – cell-based, 3T3-L1 adipocytes, calcein-AM fluorescence, 48 h, basal, profiling panel (AID 1163). Also: test concentration not given here. Particulars: 3T3-L1 adipocytes viability, higher = more signal.
Assay [3] is described as follows: compound effects on hepatocellular carcinoma cell viability – HepG2, calcein-AM fluorescence, 48 h, basal, profiling panel (AID 1164). Also: test concentration not given here. Particulars: higher = more signal.
Assay [4] in a line: compound effects on multiple myeloma cell viability – MM1S, calcein-AM fluorescence, 48 h, basal, profiling panel (AID 1165).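 Also: viability of MM1S multiple myeloma cells under basal unstimulated conditions; test concentration not given here.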 Particulars: higher = more signal.
The nature of assay [5]: calcein-AM signal in unstimulated myeloma cells – cell-based, calcein-AM fluorescence, 48 h, PK04 Diversity Set, profiling panel (AID 1166).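 Also: cells grown under basal conditions without added stimulus; test concentration not given here.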 The note with it: RPMI8226 myeloma viability, higher = more signal.
Assay [6] in a line: JC-1 mitochondrial signal, unstimulated HepG2 cells – cell-based, JC-1 fluorescence, 24 h, 100 nL compound, profiling panel (AID 1167). Also: test concentration not given here. Particulars: HepG2 mitochondrial potential, higher = more signal.
Assay [7] is described as follows: JC-1 mitochondrial signal, unstimulated adipocytes – cell-based, JC-1 fluorescence, 3T3-L1 adipocytes, 24 h, 100 nL compound, profiling panel (AID 1168). Also: test concentration not given here. The note with it: JC-1 mitochondrial fluorescence, higher = more signal, called active from +8 up or from −8 down.
Assay [8] can be described thus: JC-1 mitochondrial signal, unstimulated myeloma cells – cell-based, JC-1 fluorescence, RPMI8226, 24 h, 100 nL compound, profiling panel (AID 1169). Also: test concentration not given here. Particulars: JC-1 mitochondrial potential fluorescence, higher = more signal.
Assay [9] in a line: JC-1 mitochondrial signal, unstimulated MM1S myeloma – cell-based, JC-1 fluorescence, 24 h, 100 nL compound, profiling panel (AID 1170). Also: test concentration not given here. The note with it: MM1S mitochondrial potential, higher = more signal.
A short description of assay [10]: resazurin metabolic signal in A549 cells – cell-based, resazurin fluorescence, 24 h, PK04 Diversity Set, profiling panel (AID 1171). Also: test concentration not given here. The note with it: A549 viability, higher = more signal, called active from +8 up or from −8 down.
The nature of assay [11]: resazurin metabolic signal in HepG2 cells – cell-based, resazurin fluorescence, 24 h, PK04 Diversity Set, profiling panel (AID 1172). Also: test concentration not given here. The note with it: HepG2 viability, higher = more signal. For orientation: Alamar Blue is a resazurin reagent that responds to reducing activity.
A short description of assay [12]: budding yeast growth changes without added modifier – OD600, strain BY4716, 24 h, basal condition, primary screen (AID 1173). The note with it: S. cerevisiae BY4716 growth, OD600, 24 h; higher = more signal, called active from +8 up or from −8 down.
The nature of assay [13]: viability profiling in MM1S myeloma cells – cell-based, resazurin fluorescence, basal, 24 h, PK04 Diversity Set, profiling panel (AID 1174). Also: test concentration not given here. The note with it: higher = more signal, called active from +8 up or from −8 down.
Assay [14] concerns the target Dihydroorotate dehydrogenase (quinone), mitochondrial (Plasmodium falciparum (isolate 3D7)) (UniProt Q08210). Put plainly: inhibition of P. falciparum DHODH – biochemical, C-terminal His tag, absorbance 600 nm, primary screen (AID 1175).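 Also: recombinant parasite enzyme with a five histidine tag at its C terminus; test concentration not given here.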 The note with it: PfDHODH enzyme, DCIP absorbance 600 nm; higher = more signal, called active from +8 up or from −8 down.
Assay [15] in a line: inhibition of PAO1 biofilm formation – strain PAO1, LB-PBS medium, absorbance 600 nm, primary screen (AID 1176). Also: test concentration not given here. The note with it: P. aeruginosa PAO1 growth/biofilm, A600, 12 h; higher = more signal.
Assay [16] in a line: growth modulation of vineyard yeast isolate – strain RM11-1a, OD600, basal, 24 h, primary screen (AID 1177).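 Also: cultures grown under basal conditions with no added stressor; test concentration not given here.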 Particulars: S. cerevisiae RM11-1a growth, OD600, 24 h; higher = more signal, called active from +8 up or from −8 down.
The nature of assay [17]: growth of efflux-deficient E. coli DRC39 – strain DRC39, OD650, 24 h, E. coli filamentation inducers, primary screen (AID 1178).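 Also: growth measured as culture turbidity by optical density at 650 nm; test concentration not given here.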 The note with it: E. coli DRC39 acrAB, higher = more signal, called active from +8 up or from −8 down.
The nature of assay [18]: growth of efflux-deficient E. coli DRC39 – strain DRC39, OD650, 48 h, E. coli filamentation inducers, primary screen (AID 1179).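 Also: screen aims at cell division blockers that make cells filament.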 The note with it: E. coli DRC39 delta-acrAB growth, higher = more signal, called active from +8 up or from −8 down.
The nature of assay [19]: viability profiling in RPMI8226 myeloma cells – cell-based, resazurin fluorescence, basal, 24 h, PK04 Diversity Set, profiling panel (AID 1180).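 Also: RPMI8826 multiple myeloma cell line at 5000 cells per well; test concentration not given here.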 The note with it: higher = more signal.
For assay [20], the target named is E3 ubiquitin-protein ligase XIAP (Homo sapiens) (UniProt P98170). As to the kind of experiment: small molecules binding XIAP protein – biophysical, small-molecule microarray, fluorescence 635 nm, primary screen (AID 1181).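 Also: score merges 667 nm emission and signal to noise over triplicate slides.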 Particulars: higher = more signal.
Chain of E3 ubiquitin-protein ligase XIAP (Homo sapiens) (P98170 whole entry, looked up): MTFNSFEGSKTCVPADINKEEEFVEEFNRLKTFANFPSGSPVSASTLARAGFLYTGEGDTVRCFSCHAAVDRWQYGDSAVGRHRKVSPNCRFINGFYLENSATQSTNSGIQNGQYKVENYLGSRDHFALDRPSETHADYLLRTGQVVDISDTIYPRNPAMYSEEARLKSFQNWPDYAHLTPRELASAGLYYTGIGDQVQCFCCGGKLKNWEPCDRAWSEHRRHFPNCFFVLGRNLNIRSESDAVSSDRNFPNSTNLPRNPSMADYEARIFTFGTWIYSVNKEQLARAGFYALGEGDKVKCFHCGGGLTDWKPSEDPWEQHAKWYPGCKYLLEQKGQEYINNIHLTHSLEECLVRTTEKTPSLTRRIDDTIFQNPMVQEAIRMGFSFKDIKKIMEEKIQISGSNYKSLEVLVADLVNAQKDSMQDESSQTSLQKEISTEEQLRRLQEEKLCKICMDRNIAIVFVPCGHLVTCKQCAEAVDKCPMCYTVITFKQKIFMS

Activity calls are given as the source filed them. Unless noted, no rule for the calls is given here.

Chain of Dihydroorotate dehydrogenase (quinone), mitochondrial (Plasmodium falciparum (isolate 3D7)) (Q08210 whole entry, looked up): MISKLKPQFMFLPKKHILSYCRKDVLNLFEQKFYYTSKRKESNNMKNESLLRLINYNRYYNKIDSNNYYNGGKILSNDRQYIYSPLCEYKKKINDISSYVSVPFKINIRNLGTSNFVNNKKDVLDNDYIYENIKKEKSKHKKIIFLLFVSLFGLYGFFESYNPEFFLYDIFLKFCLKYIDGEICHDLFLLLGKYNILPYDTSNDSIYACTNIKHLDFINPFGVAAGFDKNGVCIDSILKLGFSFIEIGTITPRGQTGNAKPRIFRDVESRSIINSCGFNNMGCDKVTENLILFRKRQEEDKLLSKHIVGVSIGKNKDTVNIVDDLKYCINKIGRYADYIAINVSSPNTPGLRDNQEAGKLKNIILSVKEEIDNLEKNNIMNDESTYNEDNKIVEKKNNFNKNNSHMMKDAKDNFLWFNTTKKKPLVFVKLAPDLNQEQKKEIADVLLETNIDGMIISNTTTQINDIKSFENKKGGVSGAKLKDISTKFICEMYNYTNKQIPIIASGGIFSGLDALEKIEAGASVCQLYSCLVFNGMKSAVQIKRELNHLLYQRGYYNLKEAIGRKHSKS

With `O=C1C2C=CC(C(O)C(c3ccccc3)c3ccccc3)N(Nc3ccccc3F)C2C(=O)N1c1ccccc1` (stereo not given), the z-score was -0.486 in assay [1]; -0.368 in assay [2]; 0.355 in assay [3]; -1.33 in assay [4]; -0.0284 in assay [5]; -1.7 in assay [6]. In addition, the z-score was -1.3 (inactive) in assay [7]; 0.284 in [8]; -0.73 in assay [9]; -0.021 (inactive) in [10]; -0.353 in assay [11]; -0.704 (inactive) in [12]. Further, the z-score was -0.813 (inactive) in assay [13]; 0.34 (inactive) in [15]; 1.52 (inactive) in assay [16]; -0.872 (inactive) in assay [17]; -0.82 (inactive) in [18]; -1.32 in assay [19]. The values for the composite z-score in [14] and in assay [20] were 1.68 (inactive) and 0.0617, respectively.
As for `COCCCNC(=O)[C@@]1(Cc2ccccc2I)c2ccccc2C(=O)N(Cc2ccccc2OC)[C@H]1c1ccc(CO)cc1`, the z-score in [1] is 0.0588; in [2], -0.188; in assay [3], -0.387; in [4], -0.686; in [5], -1.58; in assay [6], 1.44. Also, the z-score in assay [7] was -0.217 (inactive); in assay [8], -0.533; in assay [9], -0.151; in assay [10] it was -0.113 (inactive); in assay [11], -0.831; in [12], -0.366 (inactive). Besides, the z-score in assay [13] was -0.0499 (inactive); in assay [15], 0.18 (inactive); in [16], 1.06 (inactive); in assay [17], -0.033 (inactive); in assay [18] it was -0.113 (inactive); in assay [19], 0.317. The figures for the composite z-score in assay [14] and in assay [20] were 0.671 (inactive) and 0.0506, respectively.
On to `C=CCOC(=O)[C@H]1[C@@H]2C(=O)O[C@@H](c3ccccc3)[C@@H](c3ccccc3)N2[C@@H](c2ccc(OCCOC(=O)[C@@H]3C[C@@H]4C(=O)N[C@@H](Cc5ccccc5)C(=O)N4[C@@H]3c3ccc(O)cc3)cc2)[C@]12C(=O)Nc1ccc(I)cc12`, for which the z-score in [1] was -1.29; in assay [2], -0.28; in assay [3], 0.561; in assay [4], -0.325; in assay [5], -0.561; in [6], -2.14. Besides, the z-score in assay [7] was 0.687 (inactive); in [8] it was -0.398; in [9], -1.03; in [10], -0.454 (inactive); in assay [11] it was -0.654; in [12], 2.3 (inactive). Moreover, the z-score is -1.06 (inactive) in assay [13]; 2.75 (inactive) in assay [15]; 2.92 (inactive) in assay [16]; -0.588 (inactive) in assay [17]; -0.508 (inactive) in [18]; -0.721 in [19]. The composite z-score in assay [14] is 0.684 (inactive); in assay [20] it was 0.349.
As for `CC(C)C[C@H]1NC(=O)CNC(=O)[C@@]23C(=O)N[C@@H](Cc4ccccc4)C2[C@H](C)[C@@]2(C)O[C@H]2C3/C=C/C/C=C\CNC1=O` (stereo not given in full), the z-score in [1] is -0.518; in [2], 0.535; in assay [3], -0.899; in assay [4], -0.101; in assay [5], -0.0815; in assay [6], -0.561. In addition, the z-score in assay [7] was 0.451 (inactive); in assay [8] it was -0.469; in assay [9], -0.112; in [10] it was 0.478 (inactive); in assay [11], -0.657; in assay [12], -0.572 (inactive). The z-score was 0.105 (inactive) in assay [13]; 1.11 (inactive) in [15]; 0.0636 (inactive) in assay [16]; -0.288 (inactive) in assay [17]; -0.141 (inactive) in assay [18]; 0.293 in assay [19]. Moreover, the composite z-score in [14] is -0.341 (inactive); in assay [20], -0.122.
Take `CO[C@H]1O[C@H](CO)[C@@H](OC(=O)Nc2cccc(F)c2)[C@H](OC(=O)c2cc3ccccc3[nH]2)[C@H]1OC(=O)c1cc2ccccc2[nH]1`: the z-score in assay [1] is 1.16; in assay [2], 0.437; in assay [3], 0.387; in [4], 0.0134; in assay [5], 0.804; in assay [6], -1.56. The z-score in assay [7] was 2.42 (inactive); in assay [8], -0.397; in assay [9] it was -0.415; in [10] it was -2.49 (inactive); in [11] it was -2.49; in [12], -0.21 (inactive). In addition, the z-score is -2.63 (inactive) in [13]; 1.1 (inactive) in [15]; -0.67 (inactive) in assay [16]; 0.181 (inactive) in [17]; 1.02 (inactive) in assay [18]; -2.46 in assay [19]. In addition, the composite z-score in assay [14] was -0.603 (inactive); in [20] it was 0.331.
In the case of `CC1CC/C=C\[C@H]2OC34C=CCN(CCN5CCOCC5)C(=O)[C@H]3N(C(CO)C(C)C)C(=O)[C@@H]4C2C(=O)O1` (stereo not given in full), the z-score was 0.0685 in assay [1]; -1.26 in assay [2]; 0.545 in [3]; -0.515 in [4]; 0.0582 in assay [5]; -0.989 in assay [6]. For the same molecule, the z-score in assay [7] is -0.161 (inactive); in assay [8], 0.19; in [9], -0.308; in assay [10] it was -0.37 (inactive); in assay [11] it was -0.137; in assay [12], 0.183 (inactive). The z-score in assay [13] was -0.885 (inactive); in assay [15], -0.869 (inactive); in assay [16] it was -0.459 (inactive); in assay [17] it was 0.332 (inactive); in [18], 0.365 (inactive); in [19], -0.465. Besides, the composite z-score in [14] was -3.11 (inactive); in [20] it was -0.0172.
In the case of `COC(=O)[C@@]1(Cc2ccc(F)cc2)[C@H]2c3cc(C(=O)N4CCCC4)n(CCSCCO)c3C[C@H]2CN1C(=O)c1ccccc1`, the z-score is -0.354 in assay [1]; 0.75 in assay [2]; 0.706 in [3]; -1.58 in assay [4]; -0.118 in assay [5]; 1.3 in [6]. Also, the z-score in [7] was -1.3 (inactive); in assay [8] it was -0.00907; in assay [9] it was -0.303; in assay [10] it was -0.294 (inactive); in [11], -0.704; in [12] it was 1.54 (inactive). Besides, the z-score in assay [13] was -0.526 (inactive); in [15], 0.855 (inactive); in assay [16], 1.3 (inactive); in assay [17], -0.405 (inactive); in [18], -0.317 (inactive); in [19] it was -0.546. The composite z-score in [14] is 0.289 (inactive); in assay [20] it was 0.0378.
On to `CCOC(=O)C1=CCC(c2ccncc2)N(S(=O)(=O)c2ccc(C)cc2)C1` (stereo not given), for which the z-score in assay [1] is -1.72; in [2] it was -0.784; in [3] it was -1.37; in assay [4] it was -2.28; in [5], -1.31; in [6], -1.41. Besides, the z-score in [7] was 0.561 (inactive); in [8], 0.115; in assay [9], -1.61; in assay [10] it was -0.44 (inactive); in assay [11], -0.226; in assay [12], -0.867 (inactive). In addition, the z-score in assay [13] was -1.14 (inactive); in assay [15], -0.433 (inactive); in [16], -0.364 (inactive); in assay [17] it was -0.0978 (inactive); in assay [18], 0.737 (inactive); in assay [19] it was -1.25. The values for the composite z-score in [14] and in assay [20] were -1.2 (inactive) and -0.197, respectively.
Turning to `C=CCC(OC(C)=O)[C@@H]1[C@@H](N(Cc2ccc(-c3ccccc3)cc2)C(=O)Cc2ccc(OC)cc2)c2cc(OCCCO)ccc2N1C(=O)c1ccc2ccccc2c1` (stereo not given in full), the z-score in [1] is -0.186; in assay [2], 0.407; in [3], -0.437; in assay [4], -1.12; in assay [5] it was -0.807; in [6], 1.87. The z-score in [7] is -0.81 (inactive); in assay [8], 1.08; in [9] it was 0.383; in [10] it was -0.0027 (inactive); in assay [11], -0.555; in assay [12], -0.562 (inactive). For the same molecule, the z-score in assay [13] was -0.536 (inactive); in assay [15], 0.0914 (inactive); in assay [16], -1.21 (inactive); in assay [17] it was 0.174 (inactive); in assay [18], -0.339 (inactive); in assay [19], 0.186. For the same molecule, the values for the composite z-score in assay [14] and in assay [20] were -0.804 (inactive) and 0.202, respectively.
